In PubChem BioAssay AID588742 (Southern Research Specialized Biocontainment Screening …, 2011):
Screen size: about 1,800 compounds; about 410 (23%) were called active. A selection follows. Measured potencies and affinities stand elsewhere. A number with no mark means an inactive call. How the calls were made is not given here.

Experiment: Vero cell cytotoxicity, cytotoxicity control for flavivirus capping enzyme inhibitors (AID 588742)
Conditions: Vero cells viability, cytotoxicity counter-screen; series mostly up to 40 µM; viability: at the top concentration

| Structure (SMILES) | viability |
| --- | --- |
| C=CCN=C1N[C@@H](c2cccc(C(F)(F)F)c2)C(C(=O)OC)=C(C)N1CC | 96.3% |
| Cc1c(OC(=O)c2ccc([N+](=O)[O-])cc2)c2c(c[n+]1C)COC(C)(C)OC2 | 102% |
| CCOC(=O)c1cc(-c2ccc(/C=C3/C(=O)NC(=O)C(C#N)=C3C)o2)ccc1Cl | 115% |
| CCC(c1ccccc1)C(CC)c1cc(O)c(O)c(O)c1 (stereo not drawn) | 87.2% |
| N#CC1=C(N)C2=C(N3CCCCC3)CCCC2C1(C#N)C#N (stereo not drawn) | 95.8% |
| COc1ccc(C2Nc3cccc4cccc(c34)N2)cc1 | 106% |
| COc1ccc(-c2cc(-c3ccc(Cl)cc3)c(C#N)c(SCC(=O)O)n2)cc1 | 82.6% |
| CCOC(=O)/C(C#N)=C/c1c(N2CCN(CC)CC2)nc2c(C)cccn2c1=O | 102% |
| COc1ccccc1N(O)C1CC(=O)N(c2ccc(F)cc2)C1=O (stereo not drawn) | 105% |
| CC(=O)N(C1=C(Cl)C(=O)c2ccccc2C1=O)c1ccc(C(=O)O)cc1 | 114% [at 20 µM] |
| O=S(c1ccccc1O)S(=O)c1ccccc1O (stereo not drawn) | 106% |
| Cc1cc(=O)n(CCc2ccccc2)c(O)c1C#N | 105% |
| CC1CC2=C(NC(=S)NC2c2ccccc2F)/C(=C/c2ccccc2F)C1 (stereo not drawn) | 85.3% |
| COc1ccc(N2C(=O)C(Cl)=C(N3CCOCC3)C2=O)cc1 | 97.6% |
| O=C1N=c2ccc(Br)cc2=C1c1sc(=S)n(NS(=O)(=O)c2ccccc2)c1O | 91.5% |
| COC(=O)CN(c1ccccc1C)S(C)(=O)=O | 97% |
| COc1cccc(/C=C2\SC(=S)N(C(Cc3ccccc3)C(=O)O)C2=O)c1 (stereo not drawn) | 95.1% |
| COc1ccc(-c2csc(NC(=O)CSc3nc(C)nc4sc(C(=O)O)c(C)c34)n2)cc1 | 94.1% |
| Oc1ccc(/C=N/NC(=S)Nc2cccnc2)c(O)c1O | 92.2% |
| CCSc1ncc(Cl)c(C(=O)N(Cc2ccc(N(C)C)cc2)C2CCS(=O)(=O)C2)n1 (stereo not drawn) | 93.8% |
| CCN(CCO)c1ccc(NC(=S)Nc2cccc(S(=O)(=O)N(C)C)c2)cc1 | 95.5% |

| Structure (SMILES) | viability |
| --- | --- |
| COc1ccc(NC(=S)NNc2ccc(S(=O)(=O)Nc3ccccc3C(=O)O)cc2[N+](=O)[O-])cc1 | 103% |
| O=C1c2ccccc2C(=O)N1OS(=O)(=O)c1ccc(F)cc1 | 101% |
| CC(C)=CCC1=C(OCC(=O)O)C(=O)c2ccccc2C1=O | 92.7% |
| CN(C)NC(=S)Nc1ccc2nc(-c3ccccn3)c(-c3ccccn3)nc2c1 | 101% |
| CC(C)c1ccc(S(=O)(=O)/N=C2\C=C(NS(=O)(=O)c3ccccc3)C(=O)c3ccccc32)cc1 | 80% |
| CC(C)c1ccc(S(=O)(=O)c2n[nH]n3c2nc(=O)c2ccccc23)cc1 | 103% |
| Cc1ccc(C(C2C(=O)CC(C)(C)CC2=O)C2C(=O)CC(C)(C)CC2=O)s1 | 93.8% |
| CC1=NN(c2ccc(Cl)c(C(=O)O)c2)C(=O)/C1=C\c1ccc(-c2ccc(C(=O)O)cc2)o1 | 100% |
| CC1=NN(c2ccc(C(=O)O)cc2)C(=O)/C1=C/c1ccc(-c2ccccc2F)o1 | 101% |
| COc1ccc(N2C(=NC(=O)CCCc3ccccc3)SC3CS(=O)(=O)CC32)cc1 (stereo not drawn) | 103% |
| O=C1NC(=S)NC1=Cc1ccco1 | 105% |
| O=C1C(=Cc2cccn2-c2ccc(O)cc2)C(=O)c2ccccc21 | 87.5% |
| COC(=O)c1c(Cl)c2n3ccccc3c(C)c(-c3ccccc3)c-2c1C(=O)OC | 102% |
| COc1ccc(C(C2C(=O)CC(C)(C)CC2=O)C2C(=O)CC(C)(C)CC2=O)cc1CO | 95.5% |
| Cc1ccc(CCCNC(=O)C2CCC(=O)N(Cc3cccc(F)c3)C2)cc1 (stereo not drawn) | 91.8% |
| CC(C)(C)OC(=O)N1CCN(C(=O)c2ncn(Cc3ccccc3)c2C(=O)N2CCN(C(=O)OC(C)(C)C)CC2)CC1 | 101% |
| CC1(C(=O)NNC(=O)c2ccc([N+](=O)[O-])cc2)CC1(Br)Br (stereo not drawn) | 99.5% |
| CC(=O)NC(c1ccco1)c1cc(Cl)c2ccccc2c1O (stereo not drawn) | 102% |
| CCC(=O)NC(c1ccco1)c1cc(Cl)c2ccccc2c1O (stereo not drawn) | 95.8% |
| O=C(O)COc1ccccc1C(Nc1ccccn1)c1cc(Cl)c2cccnc2c1O (stereo not drawn) | 106% |
| COc1ccc(NC(=O)c2ccccn2)cc1OC | 97.5% |

| Structure (SMILES) | viability |
| --- | --- |
| C=CCS/C(N)=N\N=C\c1cc(Br)cc([N+](=O)[O-])c1O | 90.7% |
| COc1cccc(CNC(=O)CCc2nnc3ccc(NCCCN4CCCC4=O)nn23)c1 | 96.2% |
| CCOC(=O)C1Nc2ccccc2C2C(O)C(O)CC12 (stereo not drawn) | 88.7% |
| COC1C=COC2(C)Oc3c(C)c(O)c4c(O)c(c(CN5CCN(C)CC5)c(O)c4c3C2=O)NC(=O)C(C)=CC=CC(C)C(O)C(C)C(O)C(C)C(OC(C)=O)C1C (stereo not drawn) | 99.8% |
| O=C(C1=C(O)C(=O)N(Cc2ccco2)C1c1cccnc1)c1cc2ccccc2o1 (stereo not drawn) | 112% |
| O=C(O)CN1C(=O)/C(=C\c2cccc(OCc3ccccc3F)c2)SC1=S | 93% |
| COc1cc(NC(=O)CSc2ncnc3sc4c(c23)CCC(C)C4)c(C(=O)O)cc1OC (stereo not drawn) | 104% |
| CCOC(=O)c1ccc2c(c1)n(CCO)c(C)[n+]2CC | 100% |
| Cc1cccc2cc(C#N)c(N3CCC(O)CC3)nc12 | 93.1% |
| COc1cccc(N2C(=O)CC(Nc3ccc(N4CCOCC4)cc3)C2=O)c1 (stereo not drawn) | 98.2% |
| Cc1cc(C(C2C(=O)CC(C)(C)CC2=O)C2C(=O)CC(C)(C)CC2=O)cc(C)c1OC(F)F | 103% |
| O=C(/C=C/c1ccccc1)n1cnnc1SC/C=C/c1ccccc1 | 98.6% |
| O=C(O)c1cc(NCc2ccc(F)cc2)ccc1N1CCOCC1 | 100% |
| COC(=O)CCC(=O)OC1(C)C(=O)C2=CN(C3CC3)C(c3ccc(OC)cc3)=CC2=C(Br)C1=O (stereo not drawn) | 98% |
| Cc1ccc(N2C(=O)C(Cl)=C(N3CCOCC3)C2=O)cc1Cl | 110% |
| CCOc1cc(C(c2c(C)[nH][nH]c2=O)c2c(C)[nH][nH]c2=O)cc([N+](=O)[O-])c1O | 95.1% |
| Cc1ccc(C)c(N=Cc2cc3c(cc2[N+](=O)[O-])OCO3)c1 | 95.3% |
| O=[N+]([O-])c1cc2ccccc2c(O)c1O | 102% |
| O=C(O)c1cc([N+](=O)[O-])c(Sc2nc3ccccc3[nH]2)c([N+](=O)[O-])c1 | 98.8% |
| CCC1=NN2C(=N)/C(=C\c3ccc(OCc4cc(=O)n5nc(CC)sc5n4)c(OC)c3)C(=O)N=C2S1 | 97.3% |
| Cc1c(C2CC(=O)N(c3ccccc3)C2=O)[nH]n(-c2ccccc2)c1=O (stereo not drawn) | 101% |
